Reference: PubChem BioAssay AID1159580 (chemical genetic matrix, 2015)
Values joined by “and” are separate entries in the source; they are usually repeats but may differ in a detail not shown here. Equal entries are not always repeated. About 2,000 (36%) of roughly 5,500 compounds were called active. Not shown: some 18% with an inconclusive outcome. No stated cut-off is given here; in the data, active means normalized growth mostly below about 0.91 (no sharp cut-off); inconclusive means no clear call, values can overlap the other calls; inactive means mostly above about 0.92. This is one part of the list.

Test: chemical genetic growth profiling, strain panel (AID 1159580);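 further: tested at 20 µM; growth read once vehicle control cultures reached saturation at 30 °C; 1 = growth at the plate median or of vehicle wells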
Conditions: growth OD

Measured: normalized growth

CC(C)NCC(O)c1cc(O)cc(O)c1 (centres undefined)
inactive: S. cerevisiae deletion strains, locus YJR043C, strain POL32, stronger effect = lower value 1.02 | S. cerevisiae deletion strains, locus YJR066W, strain TOR1, stronger effect = lower value 0.916 | S. cerevisiae deletion strains, locus YKL009W, strain mrt4, stronger effect = lower value 0.967 | S. cerevisiae deletion strains, locus YKL068W, stronger effect = lower value 0.989 | S. cerevisiae deletion strains, locus YKL085W, strain MDH1 (second series), stronger effect = lower value 0.979 | S. cerevisiae deletion strains, locus YKL085W, strain MDH1, stronger effect = lower value 0.979 | S. cerevisiae deletion strains, locus YKL160W, strain elf1, stronger effect = lower value 0.983 | S. cerevisiae deletion strains, locus YKL190W, strain CNB1, stronger effect = lower value 0.989 | S. cerevisiae deletion strains, locus YKR001C, strain vps1, stronger effect = lower value 1.02 | S. cerevisiae deletion strains, locus YKR026C, strain gcn3, stronger effect = lower value 1 | S. cerevisiae deletion strains, locus YKR091W, strain srl3, stronger effect = lower value 0.986 | S. cerevisiae deletion strains, locus YLL001W, strain dnm1, stronger effect = lower value 0.951 | S. cerevisiae deletion strains, locus YLL026W, stronger effect = lower value 0.999 | S. cerevisiae deletion strains, locus YLL041C, strain sdh2, stronger effect = lower value 0.99 | S. cerevisiae deletion strains, locus YLR027C, strain aat2, stronger effect = lower value 0.998 | S. cerevisiae deletion strains, locus YLR039C, strain RIC1, stronger effect = lower value 0.995 | S. cerevisiae deletion strains, locus YLR058C, strain SHM2, stronger effect = lower value 0.994 | S. cerevisiae deletion strains, locus YLR102C, strain apc9, stronger effect = lower value 0.994 | S. cerevisiae deletion strains, locus YLR113W, strain HOG1, stronger effect = lower value 0.972 | S. cerevisiae deletion strains, locus YLR221C, strain rsa3, stronger effect = lower value 0.983 | S. cerevisiae deletion strains, locus YLR258W, strain gsy2, stronger effect = lower value 0.993 | S. cerevisiae deletion strains, locus YLR262C, strain YPT6 (second series), stronger effect = lower value 0.972 | S. cerevisiae deletion strains, locus YLR262C, strain YPT6, stronger effect = lower value 0.98 | S. cerevisiae deletion strains, locus YLR268W, strain sec22, stronger effect = lower value 1.01 | S. cerevisiae deletion strains, locus YLR320W, strain mms22, stronger effect = lower value 0.984 | S. cerevisiae deletion strains, locus YLR330W, strain CHS5, stronger effect = lower value 0.998 | S. cerevisiae deletion strains, locus YLR342W, strain FKS1 (second series), stronger effect = lower value 1.01 | S. cerevisiae deletion strains, locus YLR342W, strain FKS1, stronger effect = lower value 0.987 | S. cerevisiae deletion strains, locus YLR357W, strain rsc2, stronger effect = lower value 0.974 | S. cerevisiae deletion strains, locus YLR370C, strain arc18, stronger effect = lower value 0.975 | S. cerevisiae deletion strains, locus YLR371W, strain rom2, stronger effect = lower value 1 | S. cerevisiae deletion strains, locus YLR384C, strain iki3, stronger effect = lower value 0.993 | S. cerevisiae deletion strains, locus YLR418C, strain cdc73, stronger effect = lower value 0.984 | S. cerevisiae deletion strains, locus YML016C, strain PPZ1, stronger effect = lower value 1.01 | S. cerevisiae deletion strains, locus YML032C, strain rad52, stronger effect = lower value 1.01 | S. cerevisiae deletion strains, locus YML120C, strain ndi1, stronger effect = lower value 0.965 | S. cerevisiae deletion strains, locus YML124C, strain tub3, stronger effect = lower value 1 | S. cerevisiae deletion strains, locus YMR058W, strain fet3, stronger effect = lower value 0.996 | S. cerevisiae deletion strains, locus YMR078C, strain ctf18, stronger effect = lower value 0.988 | S. cerevisiae deletion strains, locus YMR125W, strain sto1, stronger effect = lower value 0.971 | S. cerevisiae deletion strains, locus YMR129W, stronger effect = lower value 0.992 | S. cerevisiae deletion strains, locus YMR205C, strain PFK2, stronger effect = lower value 0.955 | S. cerevisiae deletion strains, locus YMR223W, strain ubp8, stronger effect = lower value 0.975 | S. cerevisiae deletion strains, locus YMR231W, strain pep5, stronger effect = lower value 0.998 | S. cerevisiae deletion strains, locus YMR307W, strain GAS1, stronger effect = lower value 1.04 | S. cerevisiae deletion strains, locus YNL067W, strain RPL9B, stronger effect = lower value 0.995 | S. cerevisiae deletion strains, locus YNL071W, strain lat1, stronger effect = lower value 0.98 | S. cerevisiae deletion strains, locus YNL128W, strain TEP1, stronger effect = lower value 0.967 and 0.965 | S. cerevisiae deletion strains, locus YNL153C, strain GIM3, stronger effect = lower value 1.01 | S. cerevisiae deletion strains, locus YNL175C, strain NOP13, stronger effect = lower value 1 | S. cerevisiae deletion strains, locus YNL183C, strain NPR1, stronger effect = lower value 0.924 | S. cerevisiae deletion strains, locus YNL197C, strain WHI3, stronger effect = lower value 1.01 | S. cerevisiae deletion strains, locus YNL209W, strain ssb2, stronger effect = lower value 0.988 | S. cerevisiae deletion strains, locus YNL224C, strain SQS1, stronger effect = lower value 0.997 | S. cerevisiae deletion strains, locus YNL233W, strain BNI4, stronger effect = lower value 0.997 | S. cerevisiae deletion strains, locus YNL248C, strain rpa49, stronger effect = lower value 0.985 | S. cerevisiae deletion strains, locus YNL250W, strain rad50, stronger effect = lower value 0.979 | S. cerevisiae deletion strains, locus YNL271C, strain bni1, stronger effect = lower value 0.98 | S. cerevisiae deletion strains, locus YNL298W, strain CLA4, stronger effect = lower value 0.975 | S. cerevisiae deletion strains, locus YNL307C, strain MCK1, stronger effect = lower value 0.995 | S. cerevisiae deletion strains, locus YNL322C, strain KRE1 (second series), stronger effect = lower value 0.986 | S. cerevisiae deletion strains, locus YNR049C, strain mso1, stronger effect = lower value 0.993 | S. cerevisiae deletion strains, locus YNR052C, strain pop2, stronger effect = lower value 0.987 | S. cerevisiae deletion strains, locus YOL012C, strain htz1 0.863 | S. cerevisiae deletion strains, locus YOL147C, strain pex11, stronger effect = lower value 0.992 | S. cerevisiae deletion strains, locus YOR001W, strain rrp6, stronger effect = lower value 0.994 | S. cerevisiae deletion strains, locus YOR061W, strain CKA2, stronger effect = lower value 1 | S. cerevisiae deletion strains, locus YOR069W, strain VPS5, stronger effect = lower value 0.996 | S. cerevisiae deletion strains, locus YOR070C, strain gyp1, stronger effect = lower value 0.993 | S. cerevisiae deletion strains, locus YOR080W, strain dia2, stronger effect = lower value 1 | S. cerevisiae deletion strains, locus YOR083W, strain WHI5 (second series), stronger effect = lower value 1 | S. cerevisiae deletion strains, locus YOR083W, strain WHI5, stronger effect = lower value 0.96 | S. cerevisiae deletion strains, locus YOR106W, strain vam3, stronger effect = lower value 0.976 | S. cerevisiae deletion strains, locus YOR136W, strain idh2, stronger effect = lower value 0.997 | S. cerevisiae deletion strains, locus YOR144C, strain elg1, stronger effect = lower value 1.01 | S. cerevisiae deletion strains, locus YOR184W, strain ser1, stronger effect = lower value 0.991 | S. cerevisiae deletion strains, locus YOR231W, strain MKK1, stronger effect = lower value 0.97 | S. cerevisiae deletion strains, locus YOR265W, strain rbl2, stronger effect = lower value 0.994 | S. cerevisiae deletion strains, locus YOR270C, strain vph1, stronger effect = lower value 0.98 | S. cerevisiae deletion strains, locus YOR290C, strain snf2, stronger effect = lower value 0.929 | S. cerevisiae deletion strains, locus YOR316C, strain cot1, stronger effect = lower value 0.993 | S. cerevisiae deletion strains, locus YPL051W, strain arl3, stronger effect = lower value 0.989 | S. cerevisiae deletion strains, locus YPL055C, strain LGE1, stronger effect = lower value 1.02 | S. cerevisiae deletion strains, locus YPL078C, strain atp4, stronger effect = lower value 0.967 | S. cerevisiae deletion strains, locus YPL106C, strain sse1, stronger effect = lower value 0.978 | S. cerevisiae deletion strains, locus YPL240C, strain hsp82, stronger effect = lower value 0.984 | S. cerevisiae deletion strains, locus YPL241C, strain CIN2, stronger effect = lower value 0.996 | S. cerevisiae deletion strains, locus YPL256C, strain CLN2, stronger effect = lower value 0.953 | S. cerevisiae deletion strains, locus YPR119W, strain clb2, stronger effect = lower value 0.984 | S. cerevisiae deletion strains, locus YPR141C, strain kar3, stronger effect = lower value 0.976 | S. cerevisiae deletion strains, locus YPR163C, strain tif3, stronger effect = lower value 0.991 | S. cerevisiae deletion strains, locus YPR167C, strain met16, stronger effect = lower value 0.991 | S. cerevisiae deletion strains, strain wtn01, stronger effect = lower value 0.998 | S. cerevisiae strains, strain wild type, stronger effect = lower value 1.01
